These results are taken from publication PMC11062922 (Nature Chemical Biology, 2023).

Holding throughout (parameters): species or system human, MV4-11 + K-562 + COLO205 + SK-N-BE2 + OVCAR-8
One assay has as its system BUB1. Conditions: read-out: apparent Kd, n = 1.
The subject of another assay is EPHA2. Conditions: read-out: apparent Kd, n = 1.
The subject of the next assay is HCK. Conditions: read-out: apparent Kd, n = 1.
The test system of a further assay is PHKG2. Particulars: read-out: apparent Kd, n = 1.
A further assay relates to PRKAA2. Conditions: read-out: apparent Kd, n = 1.
Another assay has as its system PRKX. Particulars: read-out: apparent Kd, n = 1.
Another assay has as its system PTK6. Conditions: read-out: apparent Kd, n = 1.
The subject of another assay is ROCK2. Particulars: read-out: apparent Kd, n = 1.
The subject of a further assay is SRC. Particulars: read-out: apparent Kd, n = 1.
Another assay deals with YES1. Particulars: read-out: apparent Kd, n = 1.
The subject of a further assay is CSNK1A1. Particulars: read-out: apparent Kd; compound concentrations:100 nM and 1000 nM (sheet 'Samples'); n = 1.
A further assay has as its system CSNK1E. Conditions: read-out: apparent Kd; compound concentrations:100 nM and 1000 nM (sheet 'Samples'); n = 1.
A further assay has as its system RPS6KA4. Conditions: read-out: apparent Kd, n = 1.
The next assay has as its system RIOK2. Particulars: read-out: apparent Kd, n = 1.
Another assay concerns CDK17. Particulars: read-out: apparent Kd; compound concentrations: 100 nM and 1000 nM (sheet 'Samples'), CATDS: 6.8555901877920197E-3; n = 1.
The subject of the next assay is STK16. Conditions: read-out: apparent Kd; compound concentrations: 100 nM and 1000 nM (sheet 'Samples'), CATDS: 6.09253969178725E-3; n = 1.
In another assay the test system is TNIK. Conditions: read-out: apparent Kd; compound concentrations: 100 nM and 1000 nM (sheet 'Samples'), CATDS: 6.3415403729181101E-3; n = 1.
Setting [1] is: compound concentrations:100 nM and 1000 nM (sheet 'Samples').

Where two headings read alike, the source gives them in different places.

With `Cl.Cl.NCC(C(=O)Nc1cc(Br)c(-c2ccnc3[nH]ccc23)s1)c1ccccc1.NCC(C(=O)Nc1cc(Br)c(-c2ccnc3[nH]ccc23)s1)c1ccccc1` (stereo not drawn) [GSK1269851A], the potency estimated from few doses in the assay with BUB1 (setting [1]) was 2170 nM; in the assay on EPHA2 (setting [1]), 505 nM; in the assay with HCK (setting [1]) it was 554 nM; in the assay on PHKG2 (setting [1]), 2300 nM; with PRKAA2 (setting [1]), 1130 nM; in the assay on PRKX (setting [1]) it was 1890 nM. For the same compound, the potency estimated from few doses in the assay on PTK6 (setting [1]) was 1450 nM; with ROCK2 (setting [1]), 1330 nM; with SRC (setting [1]), 523 nM; in the assay with YES1 (setting [1]), 378 nM.

Turning to `CC(C)N1CCC(n2cnc(-c3ccc(F)cc3)c2-c2ccnc(N)n2)CC1` [SB-223132], the potency estimated from few doses is 1670 nM with BUB1 (setting [1]); 158 nM with CSNK1A1; 77.8 nM in the assay on CSNK1E; 735 nM in the assay on EPHA2 (setting [1]); 969 nM in the assay with HCK (setting [1]); 1290 nM in the assay on PRKAA2 (setting [1]). The potency estimated from few doses was 1390 nM in the assay with PTK6 (setting [1]), 964 nM with SRC (setting [1]) and 758 nM in the assay on YES1 (setting [1]).

`CN1C[C@@H]2Cn3c(c(C4=C(c5cn(C)c6ccccc56)C(=O)NC4=O)c4ccccc43)C[C@H]2C1.Cl` [RO0320234-001]: the potency estimated from few doses was 59.7 nM in the assay on EPHA2 (setting [1]); 317 nM in the assay with HCK (setting [1]); 2180 nM in the assay on PHKG2 (setting [1]); 448 nM in the assay with PRKAA2 (setting [1]); 925 nM in the assay with PRKX (setting [1]); 970 nM in the assay with PTK6 (setting [1]). Also, the potency estimated from few doses in the assay with RPS6KA4 (setting [1]) was 1630 nM; with SRC (setting [1]), 120 nM; with YES1 (setting [1]) it was 97.8 nM.

Turning to `CCn1c(-c2nonc2N)nc2c(C#CCN)ncc(OCCCN)c21.O=C(O)C(F)(F)F` [GSK561866B], the potency estimated from few doses in the assay on ROCK2 (compound concentrations: 100 nM and 1000 nM (sheet 'Samples'), CATDS: 8.7160231406383598E-2) was 858 nM.

Regarding `Clc1cc(Cl)cc(Nc2ccnc(Nc3cc(Cl)cc(Cl)c3)n2)c1` [GSK175726A], the potency estimated from few doses with EPHA2 (compound concentrations: 100 nM and 1000 nM (sheet 'Samples'), CATDS: 3.0586231323348499E-2) is 64 nM; in the assay with HCK (compound concentrations: 100 nM and 1000 nM (sheet 'Samples'), CATDS: 1.3478571983596799E-2), 316 nM; with PHKG2 (compound concentrations: 100 nM and 1000 nM (sheet 'Samples'), CATDS: 8.5028793142563602E-3), 1680 nM; in the assay with PRKAA2 (compound concentrations: 100 nM and 1000 nM (sheet 'Samples'), CATDS: 1.07442997812795E-2), 618 nM; with PRKX (compound concentrations: 100 nM and 1000 nM (sheet 'Samples'), CATDS: 1.0278626389666701E-2), 722 nM; in the assay with PTK6 (compound concentrations: 100 nM and 1000 nM (sheet 'Samples'), CATDS: 9.7207770515578794E-3), 894 nM. For the same compound, the potency estimated from few doses was 1720 nM in the assay with RPS6KA4 (compound concentrations: 100 nM and 1000 nM (sheet 'Samples'), CATDS: 8.4689848583526291E-3); 90.3 nM with SRC (compound concentrations: 100 nM and 1000 nM (sheet 'Samples'), CATDS: 2.4757216834404398E-2); 101 nM with YES1 (compound concentrations: 100 nM and 1000 nM (sheet 'Samples'), CATDS: 2.3154900781863899E-2).

With `NCCNS(=O)(=O)c1ccc(-c2ccnc3[nH]ccc23)cc1` [GSK977617A], the potency estimated from few doses was 441 nM in the assay on EPHA2 (setting [1]); 765 nM with HCK (setting [1]); 721 nM in the assay on PRKAA2 (setting [1]); 487 nM in the assay on PRKX (setting [1]); 1170 nM with RIOK2 (setting [1]); 97.3 nM in the assay with ROCK2 (setting [1]). Also, the potency estimated from few doses with RPS6KA4 (setting [1]) is 588 nM; with SRC (setting [1]), 589 nM; in the assay with YES1 (setting [1]), 518 nM.

As to `COc1ccc(Nc2ncc(C#N)c(Nc3ccccc3C(N)=O)n2)cc1N1CCN(C)CC1.Cl` [GSK1558669A], the potency estimated from few doses with BUB1 (compound concentrations: 100 nM and 1000 nM (sheet 'Samples'), CATDS: 6.2718506729186104E-3) was 1300 nM; in the assay with CDK17, 789 nM; in the assay on HCK (compound concentrations: 100 nM and 1000 nM (sheet 'Samples'), CATDS: 7.9271656911812094E-3), 417 nM; with PRKAA2 (compound concentrations: 100 nM and 1000 nM (sheet 'Samples'), CATDS: 3.3781833346765697E-2) it was 15.3 nM; in the assay with PTK6 (compound concentrations: 100 nM and 1000 nM (sheet 'Samples'), CATDS: 1.8195014804837699E-2), 44.6 nM; in the assay with RIOK2 (compound concentrations: 100 nM and 1000 nM (sheet 'Samples'), CATDS: 6.5501119131463198E-3), 1000 nM. Also, the potency estimated from few doses is 330 nM in the assay with RPS6KA4 (compound concentrations: 100 nM and 1000 nM (sheet 'Samples'), CATDS: 8.4346807860121598E-3); 1570 nM with STK16; 1210 nM in the assay on TNIK; 318 nM in the assay with YES1 (compound concentrations: 100 nM and 1000 nM (sheet 'Samples'), CATDS: 8.5191429755921595E-3).
